{"source": "PubChem BioAssay (EPA / NIEHS)", "note": "Several values for one entry are separate records, joined by “and”; a condition that tells them apart may be missing. Equal values may be shown once. Records with an inconclusive call do not appear. More than one record can exist for a structure, and the calls need not agree. Activity calls are given as the source filed them. The calls were made as follows: active = hit-call score of the fitted dose curve at least 0.9, where 1 is the maximum; inconclusive = response in the unintended direction; inactive = score below 0.9."}
{"target": "Cellular tumor antigen p53 (Homo sapiens) (UniProt P04637)", "sequence (P04637 whole entry, looked up, the tested form may be a part)": "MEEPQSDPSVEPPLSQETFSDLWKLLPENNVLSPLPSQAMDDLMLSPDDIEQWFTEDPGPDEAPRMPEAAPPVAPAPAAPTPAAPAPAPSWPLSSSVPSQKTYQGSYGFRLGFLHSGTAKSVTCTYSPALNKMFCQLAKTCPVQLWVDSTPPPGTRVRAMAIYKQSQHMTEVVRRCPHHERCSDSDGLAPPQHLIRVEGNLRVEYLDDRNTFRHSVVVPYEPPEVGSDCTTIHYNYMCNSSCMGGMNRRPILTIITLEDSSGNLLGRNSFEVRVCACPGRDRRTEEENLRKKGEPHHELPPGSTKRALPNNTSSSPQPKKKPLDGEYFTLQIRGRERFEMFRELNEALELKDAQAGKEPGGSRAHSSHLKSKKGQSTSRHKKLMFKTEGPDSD", "experiment": "TOX21_p53_BLA_p2_ratio: Tox21 HCT-116 p53 Agonism Beta-lactamase Assay, Ratio, Phase 2 (AID 2283592)", "excerpt": "TOX21_p53_BLA_p2 is a cell-based, single-readout assay that uses HCT116, a human intestinal cell line, […] in a 1536-well plate.TOX21_p53_BLA_p2_ratio is an assay readout measuring reporter gene via receptor activity and designed using inducible reporter (beta lactamase induction) detected with GAL4 b-lactamase reporter gene. The signal is derived from the ratio of cleaved (ch2) to uncleaved (ch1) reporter gene substrate used as the measure of target activity.Data from the assay component TOX21_p53_BLA_p2_ratio was analyzed into 1 assay endpoint. This assay endpoint, TOX21_p53_BLA_p2_ratio, was analyzed in the positive analysis fitting direction relative to DMSO as the negative control and baseline of activity. Using a type of inducible reporter, gain-of-signal activity can be used to understand changes in the reporter gene as they relate to the gene TP53. Furthermore, this assay endpoint can be referred to as a primary readout, because this assay has produced multiple assay endpoints and this ratio serves a reporter gene function to understand target activity. To generalize the intended target to other relatable targets, this assay endpoint is annotated to the DNA binding intended target family, where the subfamily is tumor suppressor.\nThawing Method: Place 14 mL of pre-warmed thaw medium into a 15 mL of conical tub. Remove the vial of cells to be thawed from liquid nitrogen and thaw rapidly by placing at 37C in a water bath with gentle agitation for 1-2 minutes. Decontaminate the vial by wiping with 70% ethanol before opening in a biological safety cabinet. Transfer the vial contents drop-wise into 14 mL of thaw medium in a sterile 15-mL conical tub. Centrifuge cells at 900 rpm for 4 minutes and resuspend in thaw medium. Transfer contents to the T75 tissue culture flask containing Thaw Medium and place flask in a humidified 37C/5% CO2 incubator. Switch to growth medium at first passage.Propagation Method: Aspirate medium, rinse once in DPBS, add 0.25% Trypsin/EDTA and swirl to coat the cell evenly. Add an equal volume of Growth Medium to inactivate Trypsin after 2-3 minutes incubation at 37C. Centrifuge cells at 900 rpm for 4 minutes and resuspend in growth medium. Cell should be passage or fed at least twice a week.Assay Protocol: Harvest cells from culture in growth medium and resuspend in assay medium. 2.2 Dispense 4000 cells/5 uL/well into 1536-well black/clear bottom plates using a Multidrop dispenser. After the cells were incubated at 37C for 5 hours, 23 nL of compounds dissolved in DMSO were transferred to the assay plate by a PinTool resulting in a 217-fold dilution. Incubate the plates for 16 hours at 37C, 5% CO2. Add 1 uL of 6X LiveBLAzer FRET B/G (CCF4-AM) Substrate Mixture to each well using a BioRAPTR dispenser and incubate the plates at room temperature for 2 hours. Measure fluorescence intensity at 460 and 530 nm emission and 405 nm excitation by an Envision detector. Data is expressed as the ratio of 460nm/530nm emissions. Add 4 uL of Cell-titer Glo to each well using BioRAPTR and incubate the plates at room temperature for 2 hours. Measure fluorescence intensity by a VewLux plate reader."}
{"smiles": "O=c1[nH]c2ccccc2n1C1CCN(CCCC(c2ccc(F)cc2)c2ccc(F)cc2)CC1", "outcome": "inactive", "AC50": "39.4 µM (active)"}
{"smiles": "CS(=O)(=O)c1ccc(C(=O)C2C(=O)CCCC2=O)c(Cl)c1COCC(F)(F)F", "outcome": "inactive"}
{"smiles": "CCCCCCCCBr", "outcome": "inactive"}
{"smiles": "CC(C=O)Cc1ccc2c(c1)OCO2", "note": "(stereo not given)", "outcome": "inactive"}
{"smiles": "CCN(N=O)C(N)=O", "outcome": "inactive"}
{"smiles": "OCCCCO", "outcome": "inactive"}
{"smiles": "O=C=Nc1ccc(Cl)cc1", "outcome": "inactive"}
{"smiles": "O=c1oc2ccccc2c(O)c1C(CC(O)c1ccc(-c2ccc(Br)cc2)cc1)c1ccccc1", "note": "(stereo not given)", "outcome": "inactive"}
{"smiles": "CC(O)(CS(=O)(=O)c1ccc(F)cc1)C(=O)Nc1ccc(C#N)c(C(F)(F)F)c1", "note": "(stereo not given)", "outcome": "inactive"}
{"smiles": "Nc1cccnc1", "outcome": "inactive"}
{"smiles": "OC(c1ccc(Cl)cc1)(c1ccc(Cl)cc1)c1cccnc1", "AC50": "44.3 µM (active)"}
{"smiles": "CNC(=O)O/N=C/C(C)(C)S(C)(=O)=O", "outcome": "inactive"}
{"smiles": "CCC[N+](CCC)(CCC)CCC", "outcome": "inactive"}
{"smiles": "CN(C)c1ccc(N=O)cc1", "outcome": "inactive", "AC50": "75.7 µM (active)"}
{"smiles": "O=S(=O)(c1ccc(Cl)cc1)c1cc(Cl)c(Cl)cc1Cl", "outcome": "inactive"}
{"smiles": "Clc1cnc(Oc2ccc(Oc3ncc(Cl)cc3Cl)cc2)c(Cl)c1", "outcome": "inactive"}
{"smiles": "C[C@H]1C(=O)O[C@@H]2CCN3CC=C(COC(=O)[C@](C)(O)[C@]1(C)O)[C@H]23", "outcome": "inactive"}
{"smiles": "CCOP(=S)(OCC)SCSc1cc(Cl)ccc1Cl", "outcome": "inactive"}
{"smiles": "C=CCCl", "outcome": "inactive"}
{"smiles": "C=CC(=O)[O][Sn]([CH2]CCC)([CH2]CCC)[CH2]CCC", "AC50": "13.5 µM (active)"}
{"smiles": "Oc1ccc(Cc2ccc(O)cc2)cc1", "outcome": "inactive"}
{"smiles": "CCOc1ccc(N)cc1", "outcome": "inactive"}
{"smiles": "Clc1cc(C(Cl)(Cl)Cl)cnc1Cl", "outcome": "inactive"}
{"smiles": "N#Cc1ccc(Cl)cc1", "outcome": "inactive"}
{"smiles": "O=C(O)c1cc(I)cc(I)c1I", "outcome": "inactive"}
{"smiles": "O=NN1CCOCC1", "outcome": "inactive"}
{"smiles": "CCC(C)(C#N)N=NC(C)(C#N)CC", "note": "(stereo not given)", "outcome": "inactive"}
{"smiles": "ClCCCCl", "outcome": "inactive"}
{"smiles": "c1csc(-c2ccc(-c3cccs3)s2)c1", "AC50": "50.2 µM (active)"}
{"smiles": "Cc1cc(Cl)ccc1O", "outcome": "inactive"}
{"smiles": "COC(=O)Nc1cccc(OC(=O)Nc2cccc(C)c2)c1", "outcome": "inactive"}
{"smiles": "O=C(Nc1ccc(Br)cc1)c1cc(Br)cc(Br)c1O", "AC50": "1.15 µM (active) and 272 nM (active) and 3.12 µM (active)"}
{"smiles": "Nc1ccc(Br)cc1", "outcome": "inactive"}
{"smiles": "O=[N+]([O-])c1ccc(Nc2ccccc2)cc1", "outcome": "inactive", "AC50": "72.5 µM (active)"}
{"smiles": "N#CCCC(Br)(C#N)CBr", "note": "(stereo not given)", "outcome": "inactive"}
{"smiles": "CCN(CC)C(=O)C(Cl)=C(C)OP(=O)(OC)OC", "outcome": "inactive"}
{"smiles": "CCCCC(CC)C(=O)Cl", "note": "(stereo not given)", "outcome": "inactive"}
